Rows were chosen to be rich in hits. Some 7.3% of all compounds tested hit in one or more screens of this group.
NPC1 prom act: activates the NPC1 promoter; hit rate 2.4% among 320,000; Huh7 NPC1 promoter luciferase reporter, 24 h; Potency, µM (top dose mostly 9.22 µM), for the others: at the top dose activation, most hits filed as activators; note: % of control where 0% means no effect; nearly all actives have a fitted effect of over 60% in size
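Readout is luciferase luminescence, reflecting NPC1 promoter activation in stably transfected Huh7 cells after 24 h compound exposure at 37 °C in reduced-serum medium with 10% FBS.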
SMN2 splice enh: SMN2 splice variant enhancement. hit rate 2.8% among 210,000. Potency, µM (series often up to 46.1 µM), for inactives: at the top dose activity change, positive = activation, actives largely listed as activators. HEK293 SMN2-luciferase splicing reporter, luminescence, 30-36 h; note: % of control where 0% means no effect; nearly all actives have a fitted effect of over 55% in size
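HEK293 cells carry an SMN2 minigene-luciferase reporter in which exon 7 inclusion puts luciferase in frame. Cells were seeded at 2000 cells/well, attached for 10-12 hours, then exposed to compounds for 30-36 hours at 37C before ONE-Glo luminescence.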
FLuc counter: firefly luciferase modulation, counter-screen for miR-21 project | purified FLuc, Km substrates, luminescence inhibition | Potency, µM (highest dose often 57.5 µM), for the others: at the top dose activity change, negative = inhibition, most hits filed as inhibitors | hit rate 6.9% among 360,000 | AID 588342;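 note: plate controls were vehicle for no effect and reference inhibitor for full effect; nearly all actives have a fitted effect of over 55% in size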
Target sequence (P08659 whole entry, looked up): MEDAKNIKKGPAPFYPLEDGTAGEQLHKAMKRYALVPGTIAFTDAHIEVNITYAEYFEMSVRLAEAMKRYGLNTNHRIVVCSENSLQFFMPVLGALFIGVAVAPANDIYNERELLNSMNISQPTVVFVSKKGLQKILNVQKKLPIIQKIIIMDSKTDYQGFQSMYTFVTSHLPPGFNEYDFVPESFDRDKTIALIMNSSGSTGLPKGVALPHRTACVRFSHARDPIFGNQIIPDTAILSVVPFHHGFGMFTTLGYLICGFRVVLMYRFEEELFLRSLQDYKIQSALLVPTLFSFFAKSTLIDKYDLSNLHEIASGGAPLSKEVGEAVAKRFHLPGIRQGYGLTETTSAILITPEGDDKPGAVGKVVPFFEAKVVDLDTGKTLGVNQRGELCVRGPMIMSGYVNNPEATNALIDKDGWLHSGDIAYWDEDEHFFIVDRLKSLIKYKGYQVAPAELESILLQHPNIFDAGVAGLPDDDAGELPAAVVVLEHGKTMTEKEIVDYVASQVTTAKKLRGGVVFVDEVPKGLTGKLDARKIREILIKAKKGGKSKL
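Purified P. pyralis luciferase (10nM final) with 10uM D-luciferin and 10uM ATP (Km levels) in 50mM Tris acetate pH 7.5, 10mM Mg acetate, 0.01% Tween-20, 0.05% BSA; qHTS 6-point titration, ~60 µM downward; luminescence read.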
Luc counter: blocks Kinase-Glo luciferase, a counter-screen artifact; hit rate 0.28% among 200,000; Potency, µM (top dose mostly 38.3 µM), inactives show at the highest dose activity change, negative = inhibition, hits mostly inhibitors; Kinase-Glo luciferase, ATP luminescence, 8 min; Q27757; note: % is set by controls: 0 for no effect and ±100 for the full control effect; nearly all actives have a fitted effect of over 60% in size
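Compounds were added to a substrate mix at pH 7.2 (50 mM imidazole, 10 uM ATP, within the enzyme's linear range), followed by Kinase-Glo detection reagent; luminescence was measured after 8 minutes at ambient temperature.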
Rab9 prom act: Rab9 promoter activation | AID 485297 | Potency, µM (highest dose often 9.22 µM), for the others: top-dose activation, negative = inhibition, usual class: activators | hit rate 2.8% among 320,000 | Huh7 Rab9 promoter-luciferase reporter, luminescence, 24 h; note: % of control where 0% means no effect; nearly all actives have a fitted effect of over 60% in size
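Huh7 reporter line, Rab9 promoter upstream of luciferase. Compound exposure 24 h at 37 °C in reduced-serum medium with 10% FBS. Read-out: luminescence.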
Numbers without * were called inactive; ? = inconclusive; · = not tested or not shown; [ ] = another dose, or the depositor's remark. Calls come from the whole dose curve; as a rule, active = well fitted curve in the direction sought with a large enough effect; inconclusive = small, poorly fitted or top-dose-only effect, or another doubt; inactive = no such curve, though single readings can be large; an effect the other way counts as inactive or inconclusive. Potency is the fitted concentration of half-maximal effect.

SMILES | NPC1 prom act | SMN2 splice enh | FLuc counter | Luc counter | Rab9 prom act
OCc1cn(-c2ccccc2)nc1-c1cc2ccccc2o1 | 2.51µM* | 7.94µM* | 1.69µM* | 3.9% | 1.26µM*
COC(=O)c1ccccc1NC(=O)c1cn2c3c(ccc(Cl)c3c1=O)OC(C)C2 (stereo unspecified) | · | · | -7.4% | · | ·
CC(=O)Nc1cccc(-n2cc3c(c2-c2ccccc2Cl)c(=O)n(C)c(=O)n3C)c1 | · | 7.7% | -1.2% | · | ·
NC(=O)C1(NC(=O)[C@@H]2CC3(CC(c4cccc(NC(=O)[C@@H]5CCC(=O)N5)c4)=NO3)CN2C(=O)c2ccccc2)CC1 (stereo partly specified) | 2.24µM* | -10.5% | -1.9% | -4.6% | 5.9%
C/C(=N\OC(=O)c1ccc(F)cc1)c1sc(-c2ccccc2)nc1C | 2µM* | 20µM* | 4.8% | -4.7% | 1.58µM*
CC(C)C[C@@H](CC(=O)N[C@@H](CCC(=O)O)CC(=O)O)NC(=O)[C@@H]1CCCC[C@H]1NC(=O)C[C@@H](NC(=O)C[C@H](Cc1ccccc1)NC(=O)[C@@H]1CCCC[C@H]1N)C(C)C | · | -1.8% | · | -1.0% | ·
O=[N+]([O-])c1ccc(Nc2ccccc2)c2nonc12 | 0.3% | · | -15.2% | · | 8.4%
COCCNC(=O)c1cc(-c2ccccc2OC)on1 | 8.7% | 35.6% | 21.3µM* | 1.8% | ?
Cc1ccc(C(=O)CCS(=O)(=O)c2ccc(F)cc2)cc1 | -3.9% | · | 0.757µM* | · | 4.7%
Cc1ccc(N2CCN(S(=O)(=O)c3ccc4oc(=O)c5ncn(C)c5c4c3)CC2)c(C)c1 | · | · | 0.5% | · | ·
O=C(Nc1nc2ccc(Cl)cc2s1)c1ccco1 | 0.631µM* | 3.16µM* | 1.69µM* | 12.8% | 1.26µM*
CSc1ccc(NC(=O)Nc2ccccc2C(N)=O)cc1 | ? | · | 1.07µM* | · | ?
Cn1nc(C(=O)OCC(=O)c2ccc[nH]2)c2ccccc2c1=O | -1.6% | 5.6% | -0.8% | -0.1% | -2.1%
COc1cccc(C(=O)NC(=NCCc2c[nH]c3ccc(OC)cc23)Nc2nc(C)cc(C)n2)c1 | · | -23.6% | -5.7% | · | ·
COc1ccc(-c2ccc(SCC(=O)NC3CCCC3)nn2)cc1OC | 10.8% | · | 15.1µM* | · | 2.6%
COc1ccc2c(c1)CC/C(=C\c1ccc(OC)c(Cn3cccn3)c1)C2=O | -3.1% | -48.3% | 13.5µM* | -2.6% | 7.7%
O=C(NCCc1nc2ccccc2[nH]1)c1ccc(Br)o1 | -3.8% | · | -0.6% | · | 0.7%
Cc1nc2ccccc2nc1OCc1ccccc1 | -0.8% | -19.5% | ? | -0.2% | 1.5%
O=C(Nc1ncc(Cc2cccc(Cl)c2Cl)s1)C1CCCO1 (stereo unspecified) | ? | 15.8µM* | 10.7µM* | -3.1% | 3.55µM*
C=CCNC(=O)c1cc([N+](=O)[O-])cc2c(=O)[nH]c(Nc3ccc(Cl)c(Cl)c3)nc12 | · | 9.0% | · | 3.0% | ·
COc1cc(Cl)c(C)cc1NC(=O)COc1ccccc1[N+](=O)[O-] | 3.16µM* | 14.2% | 2.2% | 0.3% | ?
O=C(Nc1ccc2c(c1)CCCN2C(=O)c1ccccc1)c1ccccc1 | 26.4% | · | 13.5µM* | · | ?
CCOC(=O)Nc1ccc2nc(N3CCCCCC3)sc2c1 | ? | · | 7.57µM* | · | ?
O=C(CN1CCN(c2ccccn2)CC1)Nc1ccc(OC(F)(F)F)cc1 | -0.6% | · | -0.5% | · | -4.2%
Cn1c([N+](=O)[O-])cnc1CN1CCN(CCO)CC1 | · | -6.8%[9.22 µM] | · | -6.3%[7.66 µM] | ·
SMILES | NPC1 prom act | SMN2 splice enh | FLuc counter | Luc counter | Rab9 prom act
CCCOc1ccc(Nc2cc(C)nc(C)n2)cc1 | · | · | 3.5% | · | ·
O=C1c2c(O)ccc([N+](=O)[O-])c2C(=O)c2c([N+](=O)[O-])ccc(O)c21 | · | -32.4% | · | · | ·
O=C(Cc1ccc(NC(=O)N2CCCCc3ccccc32)cc1)NCc1ccccc1 | · | · | -17.1% | · | ·
COc1ccc(CCNC(=O)c2cccn2C)cc1 | 0.8% | · | 0.7% | · | 4.4%
CC(C)(C)c1ccc(-c2nnc(N)s2)cc1 | 1.41µM* | · | 1.9µM* | -7.8% | 1.41µM*
CC(C)(CC(=O)NCc1ccc(Cl)cc1Cl)CC1=NS(=O)(=O)c2ccccc2N1 | · | · | -4.9% | · | ·
Cc1csc(N/N=C/c2ccc(O)c([N+](=O)[O-])c2)n1 | 2.3% | 18.0% | 21.3µM* | 1.7% | 4.3%
O=C(CSc1nc(=O)n(Cc2ccncc2)c2c1CCC2)Nc1ccccc1 | · | · | 3.3% | · | ·
O=C(COc1ccc(Cl)cc1Cl)NCc1ccco1 | 25.1% | -8.0% | 23.9µM* | -1.1% | ?
COc1cc(C(=O)Nc2ccc(C(C)=O)cc2)c(Br)c(OC)c1OC | 24.5% | ? | 16.9µM* | 6.3% | ?
O=C1CCCCC1Sc1nnc(-c2ccc3c(c2)OCO3)o1 (stereo unspecified) | 0.199µM* | ? | 0.601µM* | -28.4% | 0.1µM*
Fc1ccc(Nc2nc(-c3cccnc3)cs2)cc1 | 8.0% | 12.6µM* | 3.01µM* | 2.8% | ?
CCn1nc(C)c(/C=N\NC(=O)c2ccc3c(c2)OCO3)c1C | 5.2% | 18.8% | 23.9µM* | -5.5% | 2.5%
Nc1nccnc1C(=O)N/N=C/c1ccco1 | 27.0% | · | 13.5µM* | · | ?
COc1ccc(C2=NN(C)C(=NCc3ccccc3)SC2)cc1 | 0.5% | -26.1% | ? | -0.5% | -0.5%
CCN(c1ccc(C)cc1C)S(=O)(=O)c1nnc(NC(=O)CC(C)C)s1 | · | · | 1.3% | · | ·
COc1cccc(/C=N/NC(=S)Nc2cccc(C(=O)O)c2)c1O | -3.1% | 15.8µM* | 0.19µM* | -0.4% | -5.9%
CCCC(=O)Nc1nnc(CCc2ccccc2)s1 | 4.0% | · | -5.1% | · | 4.9%
O=[N+]([O-])c1ccc(CSc2nnc(SCc3ccccc3)s2)cc1 | -2.0% | -6.2% | 0.6% | 0.3% | 2.4%
c1ccc(-c2cn3nc(-c4ccccc4)c(-c4ccccc4)nc3n2)cc1 | -8.7% | -11.8% | -2.1% | -0.8% | -4.5%
FC(F)(F)Oc1ccc(Nc2nc3ccccc3o2)cc1 | 2.51µM* | ? | 8.49µM* | -5.4% | ?
COc1ccc(C)cc1NS(=O)(=O)c1ccc2c(c1)[C@H]1C=CC[C@H]1[C@@H](c1cccc(Cl)c1)N2 | · | -0.6% | -19.9% | · | ·
Cc1cccc(NC(=O)Nc2ccc(Cl)c(Cl)c2)n1 | ? | · | 2.39µM* | · | ?
Cc1ccc2nc(-c3ccc(NC(=O)c4ccc(N)cc4)c(S(=O)(=O)O)c3)sc2c1 | · | 3.98µM* | · | 0.4%[7.66 µM] | ·
Nc1c(-c2nc(-c3ccccc3Cl)no2)nnn1-c1ccccc1C(F)(F)F | · | · | -0.5% | · | ·
SMILES | NPC1 prom act | SMN2 splice enh | FLuc counter | Luc counter | Rab9 prom act
O=C(Nc1nccs1)c1csc2c1CCCC2 | 27.5% | 26.2% | 13.5µM* | -0.4% | 28.1%
CC(=O)Nc1ccc2c(c1)C(=O)N(c1ccc(C)cc1)C2=O | 18.3% | -12.2% | ? | 2.6% | -3.0%
Cc1cc(O)c(-c2cc(C(=O)Nc3cccnc3)[nH]n2)cc1C | 0.251µM* | · | 1.9µM* | · | 1µM*
Cc1nc2ccc(NC(=O)c3ccccc3)cc2s1 | 2.82µM* | 22.4µM* | 19µM* | -2.3% | 2.82µM*
CCC(C(=O)Nc1cc(F)ccc1F)n1nc(-c2cc(C)ccc2C)ccc1=O (stereo unspecified) | · | 7.6% | -15.1% | · | ·
CC(=O)c1cnc2cc(-c3cccc(Br)c3)nn2c1C | 2.82µM* | 11.2µM* | ? | 1.5% | 2µM*
CC(C)Oc1ccc(C(=O)Nc2c(C(=O)Nc3cccc(F)c3)oc3ccccc23)cc1 | · | 10.8% | ? | · | ·
N/C(=N\OC(=O)C12CC3CC(CC(C3)C1)C2)c1ccccn1 | 16.9% | 22.9% | 7.57µM* | 0.5% | 19.9%

Source: PubChem BioAssay
